Results filed as inconclusive are left out. Calls of active or inactive are those of the source. Unless noted, calls come from the whole dose curve; as a rule, active = well fitted curve in the direction sought with a large enough effect; inconclusive = small, poorly fitted or top-dose-only effect, or another doubt; inactive = no such curve, though single readings can be large; an effect the other way counts as inactive or inconclusive.
Key:
[1] = Cell Viability - BJ (AID 421; calls by dose curve;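 note: potency is the fitted concentration of half-maximal effect; cells exposed to compound for 40 hours at 37 °C before readout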); settings: BJ fibroblast viability, qHTS
Method in brief: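 Normal human BJ foreskin fibroblasts, 1500/well in complete medium, treated 40 hr at 37 °C. Cellular ATP by CellTiter-Glo luminescence; normalized to DMSO and 100 uM tamoxifen, AC50 from Hill fit.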

[2] = Cell Viability - Jurkat (AID 426;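 active = dose-dependent loss of cell ATP signal giving a full or clear fitted curve, ranked by lower potency value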; note: potency is the fitted concentration of half-maximal effect); settings: qHTS
Method in brief: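 Cytotoxicity was scored as loss of cellular ATP, measured by luciferase-based luminescence, in Jurkat clone E6-1 cells after 40 h compound treatment; tamoxifen and doxorubicin served as positive controls.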

[3] = Cell Viability - Hek293 (AID 427;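 active = compounds whose dose-response curve shows a full or clear partial loss of cell viability, called from curve shape rather than a numeric limit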;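 note: potency is the fitted concentration of half-maximal effect; cells exposed to compound for 40 hours at 37 °C before reading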); settings: qHTS
Method in brief: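 HEK293 cells in complete medium were exposed to compound for 40 hr at 37 °C, then cellular ATP was read by CellTiter-Glo luminescence. Data were normalized to DMSO (basal) and 100 uM tamoxifen (100% inhibition), and AC50 came from Hill fits.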

[4] = Cell Viability - HepG2 (AID 433; calls by dose curve;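 note: potency is the fitted concentration of half-maximal effect; potency for ATP loss meaning cytotoxicity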); settings: qHTS
Method in brief: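 Cytotoxicity is scored as loss of intracellular ATP in HepG2 cells exposed to compounds for 40 h. Concentration-response curves, normalized to DMSO and 100 uM tamoxifen, give AC50 values.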

[5] = Cell Viability - MRC5 (AID 434; calls by dose curve;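 note: potency is the fitted concentration of half-maximal effect; potency reflects cytotoxicity seen as loss of intracellular ATP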); settings: MRC5 lung fibroblast viability, qHTS
Method in brief: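 AC50 values come from Hill-equation fits of intracellular ATP loss, measured by CellTiter-Glo luminescence. Normal lung fibroblasts (MRC5) had 40 hr compound treatment at 37 C, normalized between DMSO and 100 uM tamoxifen.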

[6] = Cell Viability - SK-N-SH (AID 435; calls by dose curve;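 note: potency is the fitted concentration of half-maximal effect; compound exposure lasted 40 h at 37 °C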); settings: SK-N-SH neuroblastoma cell viability qHTS
Method in brief: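 Cells seeded at 1500 per well and incubated 5 hr at 37 °C. Compound added, then 40 hr at 37 °C. CellTiter-Glo added, 20 min at room temperature, luminescence read.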

[7] = Cell Viability - N2a (AID 540); settings: N2a mouse neuroblastoma cell viability; activity change, negative = cytotoxicity: at 92.2 µM (top of the series);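 note: plate controls were DMSO alone for no effect and tamoxifen control for full effect; nearly all actives have a fitted effect of over 45% in size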
Method in brief: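 In this qHTS cytotoxicity screen, ATP-dependent luciferase luminescence reports viable N2a cells after a 40 hr compound exposure in complete culture medium. Potencies are AC50 values from standard Hill equation fits.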

[8] = Cell Viability - NIH 3T3 (AID 541); settings: NIH 3T3 cell viability, qHTS; activity change, negative = cytotoxicity: at 92.2 µM (top of the series);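 note: plate controls were DMSO alone for no effect and tamoxifen positive control for full effect; nearly all actives have a fitted effect of over 25% in size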
Method in brief: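 In this cytotoxicity screen, acute toxicity is scored as an ATP drop measured by CellTiter-Glo in NIH 3T3 fibroblasts following a 40 hr, 37 °C incubation with compound.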

[9] = Cell Viability - HUV-EC-C (AID 542); settings: HUV-EC-C endothelial cell viability, qHTS; series mostly up to 92.2 µM; note: % is set by controls: 0 for no effect and ±100 for the full control effect; nearly all actives have a fitted effect of over 35% in size
Method in brief: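 Concentration-dependent ATP loss in HUV-EC-C cells is the measure. Exposure lasts 40 hr at 37 °C; luminescence follows CellTiter-Glo addition, and Hill fits give AC50.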

[10] = Cell Viability - H-4-II-E (AID 543); settings: H-4-II-E rat hepatoma viability; series mostly up to 92.2 µM; note: % is set by controls: 0 for no effect and ±100 for the full control effect; nearly all actives have a fitted effect of over 35% in size
Method in brief: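 AC50 from Hill-modelled qHTS concentration-response curves. H-4-II-E rat hepatoma cells in complete medium, 40 hr exposure at 37 °C, viability by CellTiter-Glo ATP luminescence.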

[11] = Cell Viability - SH-SY5Y (AID 544); settings: SH-SY5Y neuroblastoma cell viability; viability change, negative = cytotoxic: at 92.2 µM (top of the series); note: nearly all actives have a fitted effect of over 55% in size
Method in brief: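 Quantitative HTS in SH-SY5Y neuroblastoma cells, 40 hr treatment at 37 °C, ATP content by luciferase luminescence; AC50 from Hill fits.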

[12] = Cell Viability - Renal Proximal Tubule (AID 545); settings: renal proximal tubule cells viability, primary cells of rat origin; activity change, negative = cytotoxicity: at 91.7 µM (top of the series); note: nearly all actives have a fitted effect of over 40% in size
Method in brief: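 Cytotoxicity is scored as a concentration-dependent drop in cellular ATP in primary rat renal proximal tubule cells exposed for 40 hr. AC50 derives from Hill modelling.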

[13] = Cell Viability - Mesenchymal (AID 546); settings: mesenchymal cells viability, qHTS; activity change, negative = cytotoxicity: at 91.7 µM (top of the series);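 note: cells exposed to compound for 40 hours before reading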
Method in brief: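 CellTiter-Glo luminescence (intracellular ATP, 20 min room temperature) after 40 hr compound exposure at 37 °C of 1000 glomerulus-derived human kidney mesenchymal cells/well; AC50 values obtained by fitting qHTS concentration-response data to the Hill equation.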

[14] = Cellular Toxicity (caspase-3) HepG2 (AID 654); settings: HepG2 caspase-3 activation, luminescence; series mostly up to 92.2 µM;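 note: cells exposed to compound for 16 hours before reading; 0% = DMSO alone and 100% = caspase signal from 100 µM tamoxifen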
Method in brief: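 Concentration-response AC50 values reflect caspase-3/7 induction in HepG2 cells after 16 hours of compound exposure, quantified by luminescence from liberated aminoluciferin and referenced to 100 uM tamoxifen as full stimulation.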

[15] = Cellular Toxicity (caspase-3) Jurkat (AID 655); settings: Jurkat caspase-3 activation, luminescence; caspase-3 activation: at 92.2 µM (top of the series), DMSO = 0%, tamoxifen = 100%;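 note: cells exposed to compound for 16 h at 37 °C before reading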
Method in brief: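 Caspase 3/7 activation is scored as increased luminescence in Jurkat cells cultured with compound for 16 hours in complete medium. AC50 values come from Hill fits of qHTS concentration-response data normalized to DMSO and 100 uM tamoxifen controls.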

[16] = Cellular Toxicity (caspase-3) HUV-EC-C (AID 656); settings: HUV-EC-C cells, caspase-3 activation (apoptosis); series mostly up to 92.2 µM
Method in brief: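 Read-out: luminescence proportional to caspase 3/7 activity, measured 20 min after adding Caspase-Glo 3/7 reagent. Cells (HUV-EC-C) had received compound for 16 hr at 37°C. Increases relative to DMSO and 100 uM tamoxifen gave concentration-response AC50 values.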

[17] = Cellular Toxicity (caspase-3) SHSY5Y (AID 657); settings: SH-SY5Y caspase-3 activation; series mostly up to 91.7 µM
Method in brief: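 Cells plated and incubated 5 h at 37 °C, dosed over a concentration range, incubated 16 h, then given Caspase-Glo 3/7 reagent for 1 h at room temperature before luminescence reading. Staurosporine (10 uM) defined full stimulation.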

[18] = Cellular Toxicity (caspase-3) BJ (AID 658); settings: BJ fibroblasts, luminescence; Potency: caspase-3 activation; series mostly up to 91.7 µM
Method in brief: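 Caspase-Glo 3/7 luminescence, read 1 hr after reagent at room temperature, in normal BJ fibroblasts exposed 16 hours at 37 °C. AC50 values from Hill-equation concentration-response, scaled between DMSO basal and 10 uM staurosporine as 100%.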

[19] = Cellular Toxicity (caspase-3) MRC-5 (AID 659); settings: MRC-5 cells, luminescence, normalized: DMSO 0%, 10 µM staurosporine 100%; series mostly up to 91.7 µM
Method in brief: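 Luminescent Caspase-Glo 3/7 read-out (1 h, room temperature) after a 16 h, 37 °C compound exposure of MRC-5 lung fibroblasts at 1500 cells/well. Concentration-response AC50 from Hill equation; 0% DMSO, 100% 10 uM staurosporine.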

[20] = Cellular Toxicity (caspase-3) Mesangial (AID 660); settings: mesangial cells, normalized: DMSO 0%, 100 µM tamoxifen 100%; at 91.7 µM (top of the series);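 note: cells exposed to compound for 16 h before the caspase read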
Method in brief: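 AC50 values come from Hill-equation fits of caspase 3/7 activation, measured as Caspase-Glo luminescence in human glomerular mesangial cells exposed to compound for 16 h at 37 °C; 100% set by 100 uM tamoxifen.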

[21] = Cellular Toxicity (caspase-3) H-4-II-E (AID 663); settings: H-4-II-E rat hepatoma; Potency: caspase-3 activation; caspase-3 activation: at 92.2 µM (top of the series), scaled: DMSO 0%, 100 µM tamoxifen 100%;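 note: cells exposed to compound for 16 hr before readout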
Method in brief: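 Caspase 3/7 activation measured by luminescent aminoluciferin substrate cleavage after 16 hr compound treatment of H-4-II-E cells in complete medium. Increase normalized between DMSO (basal) and 100 uM tamoxifen (100%); Hill-equation AC50 from concentration-response.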

[22] = Cellular Toxicity (caspase-3) Hek293 (AID 664); settings: HEK293 caspase-3 activation, DMSO = 0%, 100 µM tamoxifen = 100%; at 92.2 µM (top of the series);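 note: cells exposed to compound for 16 h at 37 °C before readout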
Method in brief: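 Apoptosis readout: Caspase-Glo 3/7 signal in human HEK293 cells following 16-hour compound incubation. Responses scaled between DMSO baseline and 100 uM tamoxifen.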

[23] = Cellular Toxicity (caspase-3) N2a (AID 665); settings: N2a cells, luminescence; Potency: caspase-3 activation; series mostly up to 92.2 µM;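 note: compound exposure lasted 16 h at 37 °C before readout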
Method in brief: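 Concentration-response qHTS: compound-induced caspase-3/7 luminescence in N2a cells (16 h, 37 °C), relative to DMSO and 10 uM staurosporine controls; AC50 obtained using the standard Hill equation.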

[24] = Cellular Toxicity (caspase-3) NIH 3T3 (AID 666); settings: NIH 3T3 caspase-3 activation, apoptosis/toxicity; series mostly up to 92.2 µM;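 note: 0% = DMSO basal and 100% = 100 µM tamoxifen stimulation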
Method in brief: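 Activity: caspase-3/7 induction, NIH 3T3 cells, 16 hr treatment at 37°C, luminescent Caspase-Glo detection; AC50 via Hill equation.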

[25] = Cellular Toxicity (caspase-3) Renal Proximal Tubule (AID 667); settings: renal proximal tubule cells, primary cells freshly taken from rat, solvent-only wells 0%, staurosporine 100%; series mostly up to 91.7 µM;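 note: cells exposed to compound for 16 hours at 37 °C before detection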
Method in brief: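 In qHTS format, rat primary proximal tubule cells seeded at 1000 per well are exposed to compounds for 16 hours at 37 °C. An increase in Caspase-Glo 3/7 luminescence indicates caspase activation.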

[26] = biological target: Cytochrome P450 3A4 (Homo sapiens) (UniProt P08684); experiment: qHTS Assay for Inhibitors and Substrates of Cytochrome P450 3A4 (AID 884); settings: recombinant CYP3A4, Luciferin-PPXE luminescence; series mostly up to 57.1 µM; note: % is set by controls: 0 for no effect and ±100 for the full control effect; nearly all actives have a fitted effect of over 50% in size
Chain of Cytochrome P450 3A4 (Homo sapiens) (P08684 whole entry, looked up): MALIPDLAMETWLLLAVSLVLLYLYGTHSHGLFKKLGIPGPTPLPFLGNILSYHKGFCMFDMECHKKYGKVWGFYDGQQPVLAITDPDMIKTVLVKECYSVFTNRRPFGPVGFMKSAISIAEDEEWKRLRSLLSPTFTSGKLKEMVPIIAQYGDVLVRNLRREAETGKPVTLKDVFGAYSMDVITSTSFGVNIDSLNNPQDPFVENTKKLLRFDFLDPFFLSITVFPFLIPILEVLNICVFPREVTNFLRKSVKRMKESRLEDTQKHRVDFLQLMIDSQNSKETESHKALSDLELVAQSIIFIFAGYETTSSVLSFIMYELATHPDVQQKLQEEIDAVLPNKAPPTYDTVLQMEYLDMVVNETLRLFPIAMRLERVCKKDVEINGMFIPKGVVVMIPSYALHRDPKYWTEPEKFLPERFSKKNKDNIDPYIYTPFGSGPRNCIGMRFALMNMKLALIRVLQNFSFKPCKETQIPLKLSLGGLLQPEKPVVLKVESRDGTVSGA
Method in brief: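 Luminescent readout of luciferin produced by CYP3A4 (20 nM) dealkylation of Luciferin-PPXE, 25 uM (its KM). NADPH-driven reaction ran 60 min at RT after 10 min compound preincubation; data scaled to 57 uM ketoconazole as 100% inhibition.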

[27] = Cell Viability - LYMP2-001 (AID 921); settings: LYMP2-001 lymphoblastoid cell viability; series mostly up to 92.2 µM;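 note: cells exposed to compound for 24 h at 37 °C; 0% = DMSO only and full inhibition = tetraoctylammonium bromide control wells; nearly all actives have a fitted effect of over 70% in size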
Method in brief: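 qHTS, 1536-well; lymphoblastoid cells, 24 hr compound, 37 C; ATP by CellTiter-Glo, 30 min RT; luminescence; Hill-fit AC50.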

[28] = MultiTox-Fluor Cytotoxicity Assay - LYMP1-001 - Dead Cells (AID 946); settings: LYMP1-001 lymphoblastoid cells, dead-cell protease fluorescence; series mostly up to 92.2 µM;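 note: 0% = DMSO and 100% = tetraoctylammonium bromide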
Method in brief: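 LYMP1-001 lymphoblastoid cells (2500/well) treated 16 h at 37 C. Dead-cell protease cleavage of bis-AAF-R110 read at Ex/Em 485/520. Normalized to DMSO and 15 uM tetraoctylammonium bromide; AC50 from Hill fits.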

[29] = MultiTox-Fluor Cytotoxicity Assay - LYMP1-001 - Live Cells (AID 947); settings: LYMP1-001 lymphoblastoid cells, live-cell protease fluorescence viability; series mostly up to 92.2 µM;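 note: 0% = DMSO only and full inhibition = tetraoctylammonium bromide control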
[30] = Cell Viability - LYMP1-002 - Assay at 16 hr (AID 948); settings: LYMP1-002 lymphoblastoid cell viability; series mostly up to 92.2 µM;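 note: 0% = DMSO alone and full effect = 92 µM tetraoctylammonium bromide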
Method in brief: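 Acute cytotoxicity is scored as a concentration-dependent fall in intracellular ATP in a human lymphoblastoid line (LYMP1-002) after 16 hr compound exposure at 37 C, measured by luciferase luminescence.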

[31] = MultiTox-Fluor Cytotoxicity Assay - LYMP1-002 - Live Cells (AID 955); settings: LYMP1-002 lymphoblastoid live-cell protease fluorescence viability; series mostly up to 46.1 µM; note: % is set by controls: 0 for no effect and ±100 for the full control effect
Method in brief: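 In this qHTS viability format, lymphoblastoid cells (LYMP1-002, human) received compound for 16 hr at 37 C. Fluorogenic GF-AFC cleavage by viable cells was detected at 405/510 nm after 1 h at room temperature.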

[32] = MultiTox-Fluor Cytotoxicity Assay - LYMP1-002 - Dead Cells (AID 960); settings: LYMP1-002 lymphoblastoid cells, dead-cell protease fluorescence; series mostly up to 46.1 µM;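 note: 0% = DMSO and 100% = tetraoctylammonium bromide; nearly all actives have a fitted effect of over 60% in size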
Method in brief: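 Concentration-dependent increases in membrane-leaked protease activity are quantified in LYMP1-002 cells after 16 hr treatment; values are normalized against DMSO and tetraoctylammonium bromide (15 uM) controls and AC50 derived by Hill modeling.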

[33] = MultiTox-Fluor Cytotoxicity Assay - LYMP1-003 - Dead Cells (AID 961); settings: LYMP1-003 lymphoblastoid cells, dead-cell protease fluorescence; series mostly up to 92.2 µM;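 note: 0% = DMSO and 100% = tetraoctylammonium bromide; nearly all actives have a fitted effect of over 70% in size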
Method in brief: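 LYMP1-003 human lymphoblastoid cells (2500/well) exposed to compound 16 h at 37 C in complete medium; dead-cell protease read with bis-AAF-R110 fluorescence (Ex/Em 485/520) after 60 min at room temperature. Normalized to DMSO and 15 uM tetraoctylammonium bromide; AC50 from Hill fit.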

[34] = MultiTox-Fluor Cytotoxicity Assay - LYMP1-003 - Live Cells (AID 962); settings: LYMP1-003 lymphoblastoid cells, MultiTox-Fluor live-cell protease fluorescence; series mostly up to 92.2 µM;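 note: 0% = DMSO only and full loss = 92 µM tetraoctylammonium bromide; cytotoxic hits lower the live-cell protease signal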
Method in brief: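 Human lymphoblastoid line LYMP1-003 in complete culture medium, treated 16 hr with titrated compounds. Viable cells quantified via cell-permeant GF-AFC substrate fluorescence; AC50 derived by Hill fitting.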

[35] = Cell Viability - LYMP1-003 - Assay at 24 hr (AID 963); settings: LYMP1-003 lymphoblastoid cell viability; series mostly up to 92.2 µM;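 note: plate controls were DMSO only for no effect and tetraoctylammonium bromide positive control for full effect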
Method in brief: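 The lymphoblastoid line was treated with titrated compounds for 24 hours, and viable cell number estimated from luciferase-based ATP luminescence.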

c1ccc2c(c1)ccc1cc3c(ccc4ccccc43)cc12
inactive: Potency [1] > 92 µM | Potency [2] > 92 µM | Potency [3] > 92 µM | Potency [4] > 92 µM | Potency [5] > 92 µM | Potency [6] > 92 µM | Potency [7] | Potency [8] | Potency [9] | Potency [10] | Potency [11] | Potency [12] | Potency [13] | Potency [14] | Potency [15] | Potency [16] | Potency [17] | Potency [18] | outcome [19] | caspase-3 activation [20] 0.415% | caspase-3 activation [21] -1.53% | caspase-3 activation [22] -3.42% | Potency [23] | Potency [24] | outcome [25] | Potency [26] | Potency [27] | Potency [28] | Potency [29] | Potency [30] | Potency [31] | Potency [32] | Potency [33] | Potency [34] | Potency [35]
